Hits are enriched below; roughly 2.6% of the tested compounds scored in any of these assays.
Anthrax LT inh: anthrax lethal toxin internalization inhibition; Potency, µM (top dose mostly 40 µM), for inactives: top-dose activity change, negative = inhibition, hits mostly inhibitors; hit rate 0.67% among 70,000; Cells, anthrax lethal toxin internalization, FRET ratio (460/530); note: % is set by controls: 0 for no effect and ±100 for the full control effect; nearly all actives have a fitted effect of over 50% in size
AmpC nodet inh: AmpC beta-lactamase inhibition, detergent-free assay. AmpC nitrocefin hydrolysis, absorbance 480 nm, no detergent. Potency, µM (titrated, usually from 28.7 µM), without a hit: at the highest dose activity change, negative = inhibition. hit rate 1.8% among 71,000. AID 585; note: % of control where 0% means no effect
Target sequence (P00811 whole entry, looked up): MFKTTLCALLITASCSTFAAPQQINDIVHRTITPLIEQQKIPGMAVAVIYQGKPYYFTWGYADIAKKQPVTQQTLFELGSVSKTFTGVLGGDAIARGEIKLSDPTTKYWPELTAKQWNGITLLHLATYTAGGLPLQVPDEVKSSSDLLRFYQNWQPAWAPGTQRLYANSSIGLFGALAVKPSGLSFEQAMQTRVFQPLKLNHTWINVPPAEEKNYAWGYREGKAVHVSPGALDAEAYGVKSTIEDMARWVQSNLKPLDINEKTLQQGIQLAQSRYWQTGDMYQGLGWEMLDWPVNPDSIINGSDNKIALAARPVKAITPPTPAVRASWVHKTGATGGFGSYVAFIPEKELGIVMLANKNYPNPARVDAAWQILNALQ
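Enzyme, pH 7.0 phosphate. Compound titrations were pre-incubated with AmpC for 15 min at room temperature before nitrocefin (stock 800 uM) addition; product formation was recorded at 480 nm every 20 s for 4 min.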
AmpC det inh: blocks E. coli AmpC beta-lactamase in presence of detergent; purified AmpC, nitrocefin hydrolysis with detergent; Potency, µM (top dose mostly 28.7 µM), without a hit: at the highest dose activity change, negative = inhibition; AID 584; P00811; hit rate 0.09% among 71,000; active = well fitted curve in the direction sought with a large enough effect; inconclusive = small, poorly fitted or top-dose-only effect; note: % is set by controls: 0 for no effect and ±100 for the full control effect
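E. coli AmpC (5.3 nM) in 20 mM phosphate pH 7.0 with 0.01% Triton X-100, preincubated 15 min RT with compound; nitrocefin (2 uL of 800 uM stock) hydrolysis followed by 480 nm absorbance every 20 s over 4 min.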
SmPrx2 inh: Schistosoma mansoni Prx2 inhibition. AID 448. S. mansoni Prx2 activity coupled to TGR/GSH (TGR is thioredoxin glutathione reductase), NADPH fluorescence loss, qHTS. Potency, µM. hit rate 0.07% among 65,000
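qHTS, coupled TGR/Prx2 format; 15 min compound preincubation at RT; reaction started with H2O2 (2.5 mM aliquot); kinetic NADPH fluorescence decrease, ex 365/em 450 nm.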
* hit, by the source's call; ? = inconclusive; / = no result given; [ ] = another dose, or the depositor's remark. Unless noted, calls come from the whole dose curve. Potency is the fitted concentration of half-maximal effect.

SMILES	Anthrax LT inh	AmpC nodet inh	AmpC det inh	SmPrx2 inh
CCCCC[C@H](O)c1cccc(OCc2ccc3ccccc3n2)c1	?	-4%	-4%	>57
CCCCSCCCNC(=O)CS(=O)Cc1nc(-c2cccc(C)c2)oc1C (stereo not given)	3%	107%	-3%	>57
OC[C@H]1CCCN2CCCC[C@@H]12	-3%	3%	0%	>57
COc1ccccc1C(=O)Nc1ccc2c(c1)OCCO2	1%	-2%	-1%	>57
c1cc2c3c(c1)c1c(n3CCNC2)CCCC1	?	?	16µM*	>26
COc1ncc2nc(-c3ccc(F)cc3)c(=O)n(-c3ccccc3)c2n1	-8%	8%	1%	>57
CCOC(=O)N1CCN(c2c(NCc3cccs3)c(=O)c2=O)CC1	-25%	4µM*[single pt active]	11%	>57
O=C(CCCCn1c(=O)[nH]c2ccccc2c1=O)N1CCN(c2cccc(C(F)(F)F)c2)CC1	?	93%	-4%	>57
Cc1ccc(-n2ncc3c(=O)[nH]c(SCC(=O)N4CCN(c5ccccc5)CC4)nc32)cc1	-6%	13µM*[single pt active]	5%	>57
Cc1cccc(NCc2nc(-c3ccccc3)no2)c1	?	2.5µM*[single pt active]	10%	>57
COc1ccc(OC)c(C2CC(=O)N3CN(c4ccccc4)CSC3=C2C#N)c1 (stereo not given)	-15%	8%	13%	>57
NC(=O)c1cn(-c2ccccc2)nc1-c1cccnc1	11%	-3%	-2%	>57
C/C(=C\[C@@H](NP(=O)(c1ccccc1)c1ccccc1)c1ccccc1)CO[Si](c1ccccc1)(c1ccccc1)C(C)(C)C	-13%	5%	13%	/
Cn1c(NCc2ccccc2Cl)nc2ccccc21	-24%	4µM*[single pt active]	10%	>57
NC(=O)SCC(=O)Nc1cccc(Cl)c1	8%	7.9µM*	8%	/
Cc1ccc2c(c1)c(-c1ccccc1)nc1nncn12	?	2.5µM*[single pt active]	14%	>57
CCN1CCN(Cc2ccc(NC(=O)Nc3ccccc3)cc2)CC1	?	1%	3%	>57
O=C(NCCC1=CCCCC1)C1CCCN(S(=O)(=O)c2cccnc2)C1 (stereo not given)	-14%	2.5µM*[single pt active]	12%	>57
CCCCCCCCN[C@@H](C)[C@H](O)c1ccc(SC(C)C)cc1	-4%[3.58 µM]	-6%[12.8 µM]	-3%[12.8 µM]	>57
c1ccc(C2CC(c3ccccc3)n3ncnc3N2)cc1 (stereo not given)	7%	16%	0%	>57
COc1cc(NC(=O)C2COc3ccccc3O2)c(OC)cc1Cl (stereo not given)	13µM*	19%	-1%	>57
CCn1cnc2c(Nc3cccc(Cl)c3)nc(N[C@@H]3CCCC[C@H]3N)nc21	-10%	30%	1%	>57
CCN1CCN(Cc2ccc(NC(=O)Nc3ccc(OC)cc3)cc2)CC1	-11%	4µM*[single pt active]	13%	>57
Cc1ccc(S(=O)(=O)N=Nc2c(O)[nH]c3cc(O)c(C(=O)O)cc23)cc1	-8%[8 µM]	5%[5.75 µM]	0%[5.75 µM]	>57
Cc1ccccc1-c1ccc2ncnc(-n3ccnc3)c2c1	5µM*	45%	10%	>57
SMILES	Anthrax LT inh	AmpC nodet inh	AmpC det inh	SmPrx2 inh
O=C(/C=C/N1CCOCC1)c1ccc(-c2ccccc2)cc1	?	13µM*	-2%	/
CCOC(=O)C1CCN(C(c2cc(OC)c(OC)c(OC)c2)c2sc3nc(C)nn3c2O)CC1 (stereo not given)	16µM*	10%	6%	>57
COCCn1c(=O)c(-c2ccc(OC)cc2)nc2cnc(Nc3ccccc3)nc21	?	5%	-2%	>57
C=CC[C@@H]1C=C[C@H](O/N=C(\C)CCN2CCCCc3nc(C)c(C)cc32)[C@H](CO)O1	-5%[8 µM]	/	/	/
Cc1cc(Cc2cc(C)cc(C(C)(C)C)c2O)c(O)c(Cc2cc(C)cc(C(C)(C)C)c2O)c1	3.2µM*	-25%[5.75 µM]	-2%[5.75 µM]	>57
Cc1oc2c(O)c(O)ccc2c(=O)c1-c1cnn(-c2ccccc2)c1	7.9µM*	-7%	3%	/
COc1ccccc1Nc1nc(-c2cccs2)cs1	?	7.9µM*[single pt active]	-5%	/
COc1cccc2c1[C@@H]1CN(CCCCn3c(=O)[nH]c4c(sc5ncc(-c6ccccc6)nc54)c3=O)C[C@H]1CO2	25µM*	103%	-1%	>57
COc1ccc(N2CSC3=C(C#N)C(c4cccc(OC)c4OC)CC(=O)N3C2)cc1 (stereo not given)	-12%	4µM*[single pt active]	10%	>57
Cc1ccc(C(=N)c2ccccc2Cc2cccc3ccccc23)c2ccccc12	2.5µM*	2%[5.75 µM]	-2%[5.75 µM]	>57
O=C(NCCC1=CCCCC1)C1CCCN(S(=O)(=O)c2cccc3cccnc23)C1 (stereo not given)	-27%	63%	0%	>57
COc1ccc(NC(=O)N2CCC3(CC2)CCN(C(=O)c2cccc(F)c2)CC3)cc1	-24%	78%	0%	>57
C=C1C/C(=C\C)C(=O)O[C@@H]2CCN3CC=C(COC(=O)[C@]1(C)O)[C@H]23	/	-5%	-3%	>57
CN(C)c1ccc(/C=c2\sc3n(c2=O)CCCN=3)cc1	-3%	25%	-7%	>57
COc1cc2c(cc1OC)[C@]13CC[N@+]4(C)CC5=CCO[C@H]6CC(=O)N2[C@@H]1[C@@H]6[C@@H]5C[C@]34O	1%[8 µM]	2%[5.75 µM]	-2%[5.75 µM]	>57
Cc1ccc(-n2nc(-c3ccc(N)cc3)cc2N)cc1	?	3.2µM*[single pt active]	9%	>57
Cc1noc(C)c1C(=O)N1CCC2(CC1)CN(c1ncccn1)C2	7%	7%	-1%	>57
CCCN(CCC)CCNC(=O)c1cc2c(=O)n(C)c3ccccc3c2n1C	4µM*	30%	13%	>57
O=C(Nc1cccc(-c2nc3ncccc3o2)c1)c1cc2ccccc2o1	3.2µM*	84%	5%	>57
COC(=O)C(C(C)=O)C(=O)C(Cc1ccccc1)NC(=O)OCc1ccccc1 (stereo not given)	-12%[8 µM]	/	/	/
CCn1c(SCC(=O)c2cc(OC)ccc2OC)nnc1-c1ccncc1	/	31%	-4%	>57
COc1cc2c(O)c3c(c(-c4ccc5c(c4)OCO5)c2cc1OC)C(=O)OC3	0.02µM*	6%	4%	>57
Cc1cc(Cc2c(C)c(C)c(Cc3cc(C)cc(C(C)(C)C)c3O)c(C)c2C)c(O)c(C(C)(C)C)c1	-6%[8 µM]	-7%[5.75 µM]	-1%[5.75 µM]	>57
CCOC(=O)C1C2C=CC3(CN(c4ccc(Cl)c(F)c4)C(=O)C13)O2 (stereo not given)	14%	2µM*[single pt active]	10%	>57
O=c1[nH]c2cc3c(cc2cc1C(c1nnnn1C1CCCC1)N1CCCc2ccccc21)OCCO3 (stereo not given)	7.9µM*	-3%	-3%	>57
CCN(CC)c1ccc(NC(=O)CC2Oc3ccccc3NC2=O)c(C)c1 (stereo not given)	?	4µM*[single pt active]	11%	>57
COC(=O)C1=C(C)N(Cc2ccccc2)[C@]23O[C@](C(=O)OC)(C(=O)N2C1c1ccccc1)C(c1ccccc1)C3C(=O)c1ccccc1 (stereo not given in full)	-11%[8 µM]	/	/	/
